PLAP activator: human PLAP activation. P05187. purified PLAP enzyme, luminescent substrate read-out; hits give high values. activation fold at 20 µM. actives 1.2% (n = 96,000). AID 696; in the data active = activation fold above about 2
CYP2C19 inhib: blocks human cytochrome P450 2C19; P33261; CYP2C19 Supersomes, luciferin-H EGE luminescence, 30 min; inhibition, % at 5 µM; actives 21% (n = 96,000);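 active = CYP2C19 inhibition above a set limit at 5 µM in the primary screen, cut at about 50% in these data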;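 note: plate controls were negative control wells for no effect and 2.5 mM tranylcypromine positive control for full effect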
CYP2C9 inhib: blocks human cytochrome P450 2C9. P11712. CYP2C9 Supersomes, luciferin-H conversion, luminescence. inhibition, % at 5 µM. actives 20% (n = 96,000). AID 777;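 active = blocking of liver enzyme CYP2C9 beyond about 50% at 5 µM, limit read from the data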
Target sequence (P11712 whole entry, looked up): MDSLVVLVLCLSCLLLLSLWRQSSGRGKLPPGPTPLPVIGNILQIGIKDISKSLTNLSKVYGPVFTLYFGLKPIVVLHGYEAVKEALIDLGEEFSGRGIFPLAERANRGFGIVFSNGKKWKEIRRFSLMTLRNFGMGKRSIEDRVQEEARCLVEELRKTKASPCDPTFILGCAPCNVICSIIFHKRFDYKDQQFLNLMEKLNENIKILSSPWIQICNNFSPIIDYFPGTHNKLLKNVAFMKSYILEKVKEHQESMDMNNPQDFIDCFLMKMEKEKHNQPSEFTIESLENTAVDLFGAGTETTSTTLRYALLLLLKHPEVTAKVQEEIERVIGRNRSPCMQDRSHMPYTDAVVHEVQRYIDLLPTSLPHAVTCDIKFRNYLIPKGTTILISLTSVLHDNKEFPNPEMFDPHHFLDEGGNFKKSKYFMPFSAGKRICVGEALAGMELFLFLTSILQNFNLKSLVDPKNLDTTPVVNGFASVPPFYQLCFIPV
CYP2C19 activ: activators of human cytochrome P450 2C19. P33261. recombinant CYP2C19, luciferin-H EGE luminescence; hits give high values; 0 = fully inhibited enzyme, 1 = untreated enzyme. activation factor at 5 µM. 96,000 tested, under 10 active;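 active = activation factor of at least 2 at 5 µM in the primary screen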;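 note: 0 = wells with 2.5 mM tranylcypromine and 1 = vehicle-only wells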
CYP2C9 activ: CYP2C9 (human) activation; P11712; recombinant CYP2C9, luciferin-H conversion, luminescence; hits give high values; factor 1 = untreated enzyme, 0 = blocked; actives 1.4% (n = 96,000); activation factor at 5 µM;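 active = activation factor of 2 or more for CYP2C9 at a 5 µM dose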;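 note: 0 = sulfaphenazole-blocked wells and 1 = vehicle-only wells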
* hit, by the source's call; . = no result given. Most compounds without a hit are left out; they make up all but 31% or so of the library.

SMILES	PLAP activator	CYP2C19 inhib	CYP2C9 inhib	CYP2C19 activ	CYP2C9 activ
Cc1cc(C)c2ccc(N)nc2c1O	0.6	-5	-18	1	1.2
O=C(NC1CCCCC1)/C(=N\O)c1ccccn1	0.9	4	-2	1	1
CCC(C)Sc1nc2c(c(=O)[nH]c(=O)n2C)n1C (stereo not given)	0.9	-6	-6	1.1	1.1
Cn1c(Cn2nnc(-c3ccccc3)n2)nnc1SCc1ccccc1Cl	1.1	-10	64*	1.1	0.4
CCOC(=O)c1ccc(Oc2nc(N(C)C)nc(N(C)C)n2)cc1	1	20	11	0.8	0.9
Cc1ccccc1NS(=O)(=O)c1ccc(OCC(=O)NCc2ccco2)cc1	1.1	12	61*	0.9	0.4
Cc1cccc(N2C(N)=NC(N)=NC23CCCCC3)c1	0.9	0	7	1	0.9
Cc1nc(C)c(C(=O)C2=C(O)C(=O)N(CCCn3ccnc3)C2c2ccc(Cl)cc2)s1 (stereo not given)	1.4	24	59*	0.8	0.4
CCOC(=O)c1ccc(S(=O)(=O)Nc2ccccc2-c2nnn(CC)n2)cc1	1.6	99*	96*	0	0
O=Cc1c(-[n+]2ccccc2)nc([O-])n1-c1ccccc1	1.4	-6	-82	1.1	1.8
C/C(=C\C(=O)Nc1nccs1)c1ccccc1	1.1	39	28	0.6	0.7
COCCn1c(SCC(=O)c2ccccc2)nc2c(c1=O)SC(C)C2 (stereo not given)	1.6	91*	96*	0.1	0
CCOC(=O)CNS(=O)(=O)c1cc(-c2n[nH]c(=O)c3ccccc23)ccc1C	1.1	50*	65*	0.5	0.4
CCCn1c(SCC(=O)Nc2cccc(C)n2)nnc1-c1ccco1	0.8	48	34	0.5	0.7
CCOC(=O)c1cccc(NC(=O)C(NS(=O)(=O)c2ccc3c(c2)CCN3C(C)=O)C(C)C)c1 (stereo not given)	1.1	19	68*	0.8	0.3
CCOC(=O)c1ccc(NC(=O)C(C)NS(=O)(=O)c2ccc(OC)cc2)cc1 (stereo not given)	0.9	50*	49	0.5	0.5
CCOC(=O)c1c(-c2ccccc2)csc1NC(=O)c1nn(CC)cc1Br	1	10	10	0.9	0.9
CCOC(=O)CC(=O)CSc1nc2c(cc1C#N)CCCCC2	1	47	66*	0.5	0.3
CCCOc1ccccc1C(=O)N(Cc1ccco1)C1CCS(=O)(=O)C1 (stereo not given)	1	-3	0	1	1
NC(=O)c1oc2ccccc2c1NC(=O)C1CCCCC1	1.1	1	-172	1	2.7*
CN(c1ccc(C(=O)Nc2ccccc2Sc2ccccc2)cc1)S(C)(=O)=O	1.2	30	46	0.7	0.5
CCNS(=O)(=O)c1ccc(NS(=O)(=O)c2cc(C)ccc2C)cc1	1.3	64*	97*	0.4	0
Cc1ccc2cc(COC(=O)c3ccncc3)c(=O)[nH]c2c1	1.1	92*	66*	0.1	0.3
C=CCNc1ncnc2c1[nH]c1ccc(Cl)cc12	0.9	34	64*	0.7	0.4
COC(=O)c1sccc1NC(=O)c1csc(C)c1	0.9	47	10	0.5	0.9
SMILES	PLAP activator	CYP2C19 inhib	CYP2C9 inhib	CYP2C19 activ	CYP2C9 activ
CCc1c(C)c(C#N)c2nc3ccccc3n2c1NCc1ccco1	1	42	71*	0.6	0.3
CCCCC(=O)NC1=NC(=O)C(C)(C)S1	0.9	-8	-8	1.1	1.1
COc1ccc(NC2CS(=O)(=O)CC2OC(=O)c2ccc(F)cc2)cc1 (stereo not given)	0.9	3	0	1	1
CCCCCn1c(N)c(C#N)c2nc3ccccc3nc21	1	62*	22	0.4	0.8
Cc1ccc(S(=O)(=O)N(Cc2nccn2C)C(C)C)cc1	1	19	7	0.8	0.9
COc1ccccc1-c1cc(C(=O)NC(C)c2ccccc2)no1 (stereo not given)	1	10	-179	0.9	2.8*
CCOc1cc(CNC2CCCC2)cc(Cl)c1OCc1ccc(F)cc1	1.7	95*	37	0.1	0.6
C=CCOc1cccc(C2C(C(=O)c3ccc(C)o3)=C(O)C(=O)N2Cc2ccncc2)c1 (stereo not given)	1.1	12	62*	0.9	0.4
Nc1[nH]nc2nc(N3CCCC3)nc(-c3ccccc3)c12	2*	0	-4	1	1
COc1ccc(N(CC(=O)N2CCN(c3ccccc3)CC2)S(=O)(=O)c2c(C)noc2C)cc1	1.6	65*	14	0.4	0.9
CN(CC(=O)OCC(=O)Nc1ccccc1)S(=O)(=O)c1ccc(Cl)cc1	0.8	32	49	0.7	0.5
Cc1ccc(S(=O)(=O)N2CCOCC2)cc1C(=O)NC1CCCCC1	1.4	-3	-4	1	1
CCn1c(C)c(C(C)=O)c(SC)nc1=S	0.9	-6	-2	1.1	1
COc1cccc(CN(Cc2cccnc2)S(=O)(=O)c2ccc(-n3cnnn3)c(C)c2)c1OC	1.6	78*	44	0.2	0.6
CCCc1nnc(NC(=O)c2c(O)c3cccc4c3n(c2=O)CCC4)s1	1.6	12	36	0.9	0.6
CC(=O)n1c2c(c3ccccc31)OC(N)=C(C#N)C2c1ccc(C(C)C)cc1 (stereo not given)	1	39	72*	0.6	0.3
Oc1c(C(Nc2ccccn2)c2ccccn2)ccc2cccnc12 (stereo not given)	.	48	67*	0.5	0.3
CN(C)c1ccc(N/C=C/C(=O)c2ccco2)cc1	0.7	47	29	0.5	0.7
CCC1Sc2ccccc2N(CC(=O)NCc2ccccc2OC)C1=O (stereo not given)	0.9	25	-37	0.8	1.4
Cc1nn(Cc2c(F)c(F)c(F)c(F)c2F)c(C)c1NC(=O)c1c(-c2ccccc2)nn(-c2ccccc2)c1C	0.9	27	35	0.7	0.6
Cc1ccccc1NC(=O)Cn1nc(-c2ccccc2)nc1-c1ccccc1	0.9	31	56*	0.7	0.4
COc1cccc(C(=O)N/N=C2\SCC(=O)N2Cc2ccc3c(c2)OCO3)c1	1	34	88*	0.7	0.1
COc1cc(S(=O)(=O)N2CCOCC2)ccc1F	1	33	-63	0.7	1.6
CCn1c(=O)n(CCc2ccccc2)c(=O)c2c3c(sc21)CCCC3	0.8	-2	-9	1	1.1

Assay outcomes: PubChem, Sanford-Burnham Center for Chemical Genomics
